DRD3 antagonist: blocks the human D3 dopamine receptor | max response, negative = inhibition, % | D3R cells, DiscoveRx beta-arrestin luminescence, antagonist mode; hits give low values | 360,000 compounds, 2.5% hits | P35462 | AID 652054; in the data active = max response below about -50%; inconclusive = no clear call, values can overlap the other calls; also: % is scaled to controls: 0 for no effect and ±100 for the full control effect
Target sequence (P35462 whole entry, looked up): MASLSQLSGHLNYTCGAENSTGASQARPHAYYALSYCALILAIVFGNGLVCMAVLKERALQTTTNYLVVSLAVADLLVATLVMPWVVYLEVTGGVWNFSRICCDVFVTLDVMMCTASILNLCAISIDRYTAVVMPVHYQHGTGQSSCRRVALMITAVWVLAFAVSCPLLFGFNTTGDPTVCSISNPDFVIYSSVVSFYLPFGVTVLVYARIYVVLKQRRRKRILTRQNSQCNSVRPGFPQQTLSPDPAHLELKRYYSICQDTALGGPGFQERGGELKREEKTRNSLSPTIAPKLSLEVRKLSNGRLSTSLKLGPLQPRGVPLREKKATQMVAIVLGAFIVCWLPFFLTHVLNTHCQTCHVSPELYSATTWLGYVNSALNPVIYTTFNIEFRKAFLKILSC
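Cells plated overnight at 1500 cells/well, then exposed to library compounds with dopamine controls for 90 minutes at 37 degrees C. DiscoveRx reagent added for 30–60 minutes at room temperature; luminescence read, quantitative HTS format.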
KB-3-1 tox: KB-3-1 parental cell cytotoxicity; 400,000 compounds, 1.4% hits; KB-3-1 viability, CellTiter-Glo ATP luminescence, 72 h; AID 1347075; Potency, µM (top dose mostly 46.1 µM), actives largely listed as cytotoxic; also: potency is read from the fitted curve at half-maximal effect; % is scaled to controls: 0 for no effect and ±100 for the full control effect; nearly all actives have a fitted effect of over 60% in size
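Here the drug-naive KB-3-1 line serves as comparator for MDR sub-line selectivity; cells received compound titrations, 72 h at 37 °C, then CellTiter-Glo readout.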
KB-V1 MDR tox: KB-V1 MDR subline cytotoxicity; Potency, µM (series often up to 46.1 µM), hits mostly cytotoxic; AID 1347076; 400,000 compounds, 3.4% hits; KB-V1 MDR cells viability, CellTiter-Glo, 72 h; also: potency is read from the fitted curve at half-maximal effect; % is scaled to controls: 0 for no effect and ±100 for the full control effect; nearly all actives have a fitted effect of over 60% in size
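KB-V1 cells (P-gp-expressing MDR subline of KB-3-1) in phenol-red-free DMEM with 10% FBS were exposed to library compounds over a concentration series for 72 h at 37 degrees C. Viability read by CellTiter-Glo luminescence; concentration-effect curves fitted after normalization.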
SW480 rerep: induces DNA re-replication in SW480 colon adenocarcinoma cells | 340,000 compounds, 1.8% hits | SW480 DNA re-replication, Hoechst DNA content imaging, 48 h | Potency, µM (highest dose often 46.1 µM), inactives show at the top dose re-replication activation, hits mostly activators; also: potency is read from the fitted curve at half-maximal effect; % of control where 0% means no effect; nearly all actives have a fitted effect of over 55% in size
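Quantitative HTS format with DMSO vehicle controls; 48 hr drug incubation at 37 C, then 40 min Hoechst staining and scanning imager measurement at 405 nm excitation.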
MCF10A rereplic: induces DNA re-replication in MCF 10a normal breast cells. Potency, µM (top dose mostly 46.1 µM), for the others: at the highest dose activity, positive = re-replication, actives largely listed as activators. AID 624296. MCF 10A DNA re-replication, Hoechst nuclear intensity, 48 h. 350,000 compounds, 2.9% hits; also: potency is read from the fitted curve at half-maximal effect; % of control where 0% means no effect; nearly all actives have a fitted effect of over 50% in size
D3 ag: D3 dopamine receptor (human) agonism | P35462 | D3R DiscoveRx beta-arrestin cells, luminescence, 90 min | max activation, % | 410,000 compounds, 0.58% hits; in the data active = max activation above about 30%; also: 0% is about no effect
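Agonist mode: compounds and dopamine controls were applied to plated cells for 90 min at 37 degrees C after an overnight attachment at 1500 cells/well. Luminescent read-out followed 30 - 60 minutes at room temperature with DiscoveRx detection reagent.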
* hit, by the source's call; i = inactive; u = inconclusive; x = no result shown; [ ] = another dose, or the depositor's remark. Only some compounds are listed: those with a hit (about 8.9% of all), similar ones and a draw of the others. Unless noted, calls follow the shape of the dose curve; as a rule, active = well fitted curve in the direction sought with a large enough effect; inconclusive = small, poorly fitted or top-dose-only effect, or another doubt; inactive = no such curve, though single readings can be large; an effect the other way counts as inactive or inconclusive.

SMILES | DRD3 antagonist | KB-3-1 tox | KB-V1 MDR tox | SW480 rerep | MCF10A rereplic | D3 ag
Cc1ccc(S(=O)(=O)c2nc(-c3ccccc3)oc2NCCCN2CCOCC2)cc1 | -75.9* | i | i | -3.7% | 0.1% | -15.6
COC(=O)C1=C(C)NC(C)=C(C(=O)O[C@@H]2CCCN(Cc3ccccc3)C2)[C@@H]1c1cccc([N+](=O)[O-])c1 | -5.2 | i | u | u | u | -49.0
COc1ccc(C2=C(C)C(N3CCC(C(=O)Nc4ccccc4F)CC3)=NS2(=O)=O)cc1 | x | i | i | x | x | 7.5
COc1ccc2ncnc(NCC3CCCO3)c2c1-c1ccc2c(c1)OCO2 (stereo not drawn) | x | i | i | x | x | x
Cc1ccc2[nH]cc(C(=O)CN3CCN(c4ccccn4)CC3)c2c1 | -20.4 | i | i | -3.6% | 0.5% | -16.3
CC1(C)COC(c2ccc(F)c([N+](=O)[O-])c2)=N1 | 17.5 | u | u | u | 23.1µM* | 5.2
COc1ccc(OC)c(C(=O)CSc2nnc(C3CC3)n2C2CC2)c1 | 6.2 | 16.4µM* | i | x | x | 4.3
Cc1cc(C)c(NC(=O)CSc2nc3nc(C)cc(C)n3n2)c(C)c1 | x | i | u | x | x | 6.9
CCNC(=O)C(C)Oc1ccc(Cl)cc1Cl (stereo not drawn) | 6.8 | i | i | 3.0% | -3.0% | -5.3
COc1ccc(-c2oc(NC(=O)CSc3ncn[nH]3)c(C#N)c2-c2ccc(OC)cc2)cc1 | u | i | i | 35.5µM* | 14.1µM* | 23.4
COc1cc(-c2nnc(-c3ccncc3)o2)ccc1OCc1ccccc1 | 49.3 | i | i | -17.7% | u | 80.7*
Cc1nc2ccccc2c(=O)n1CCCN1CCOCC1 | 4.5 | i | i | -24.3% | -3.4% | 3.7
CC1CCN(C(=O)c2ccc3c(c2)C(=O)c2ccccc2-3)CC1 | -22.7 | i | i | x | x | -1.0
COc1ccc2c(C)cc(SCC(=O)Nc3cccnc3Cl)nc2c1 | -7.6 | i | u | u | u | 1.0
CC(C)(C)n1nnnc1C(c1cccs1)N(Cc1ccccc1)Cc1ccco1 (stereo not drawn) | 10.3 | u | i | 2.2%[9.22 µM] | u | -13.5
C[C@@H](C(=O)O)c1ccc(C(=O)c2ccccc2)s1 | x | x | x | -1.2%[20.6 µM] | -0.8%[20.6 µM] | x
COc1ccccc1CCc1nnc(CCC(=O)NCC[C@@H]2C[C@@H]3C=C[C@H]2C3)o1 | -61.7* | i | i | 2.2% | 20.4% | 2.5
O=C(CCl)N1c2ccccc2OCC1c1ccccc1 (stereo not drawn) | 3.8 | i | u | u | 106.4% | 1.5
COc1cc(C)c(S(=O)(=O)N2CCOCC2)cc1C(C)C | -88.3* | i | i | -3.2% | -3.3% | 3.1
CCn1c(SCC(=O)N2c3ccccc3CCc3ccccc32)nc2c1c(=O)n(C)c(=O)n2C | 8.6 | i | 2.06µM* | 5.0% | 21.3% | -2.3
Cc1cc(/C=C2/C(=N)N3C(=NC2=O)SN=C3S(C)(=O)=O)c(C)n1-c1ccc(F)cc1 | 0.9 | i | i | -2.5% | 20.6µM* | 2.2
Cc1c(C(=O)NCc2cccs2)sc(=O)n1Cc1ccc(S(C)(=O)=O)cc1 | 12.5 | u | u | x | x | 5.1
O=C(Nc1ccccc1)c1ccc(F)c(S(=O)(=O)N2CCOCC2)c1 | -6.8 | i | i | 7.3% | 1.8% | 2.9
COc1ccc(OCC(O)Cn2c(=N)n(Cc3ccccc3)c3ccccc32)cc1 (stereo not drawn) | -12.9 | u | u | u | u | 1.5
CC1Cc2ccccc2N1C(=O)c1ccc2snnc2c1 (stereo not drawn) | -6.6 | i | i | -1.6% | -28.4% | 1.6
SMILES | DRD3 antagonist | KB-3-1 tox | KB-V1 MDR tox | SW480 rerep | MCF10A rereplic | D3 ag
Cc1noc(C)c1CSc1nc2ccccc2c(=O)n1-c1ccccc1 | 26.6 | 5.8µM* | 5.8µM* | 13µM* | 7.31µM* | 0.5
O=C(COc1ccc2ccccc2c1)Nc1ccc(O)c(-c2nc3ccccc3o2)c1 | x | i | u | x | x | x
CCOc1ccc(CNC(=O)c2ccc3nc(C(C)C)oc3c2)cc1 | x | x | x | x | x | -4.9
COCCNC(=O)C1(C)CCCN(Cc2csc3ccccc23)C1 (stereo not drawn) | u | i | i | x | x | -10.1
O=C(Cn1cc(S(=O)(=O)Cc2ccc(F)cc2)c2ccccc21)NCc1ccccc1 | x | i | i | x | x | -14.6
CCCS(=O)(=O)N1CCCC(C(=O)NCCCN2CCN(c3ccccc3F)CC2)C1 (stereo not drawn) | -53.3* | i | i | -2.9% | -3.1% | 30.7*
Cc1cccc(OCc2nnc(SCC(=O)N(C(C)C)C(C)C)n2Cc2ccco2)c1C | 15.9 | i | 10.3µM* | 20.6µM* | u | 0.2
COc1ccc(-c2nnc(SCC(=O)Nc3ncc(C)s3)n2-c2ccccc2)cc1OC | 3.0 | 20.6µM* | u | 16.4µM* | 13µM* | -1.0
CC(O)(c1ccccc1)c1nc(-c2ccc(Cl)cc2)cs1 (stereo not drawn) | -15.3 | i | i | x | x | -15.7
COC(=O)[C@@]1(Cc2ccc(OC)cc2)[C@H]2c3cc(C(=O)N4CCCC4)n(Cc4ccccc4)c3C[C@H]2CN1C(=O)c1ccccc1 | 7.2 | u | 10.3µM* | x | x | 2.5
CSc1ccc(C(=O)C2CCCN(C(=O)Cn3cnnn3)C2)cc1 (stereo not drawn) | -6.7 | x | x | -4.7% | 13.2% | 0.4
Cc1ccc(N2CC(NC(=O)c3ccco3)CC2=O)cc1 (stereo not drawn) | x | x | x | x | x | 1.9
COc1ccc(CNC(=O)c2c(O)c3cccc4c3n(c2=O)CCC4)cc1OC | -17.1 | i | i | -3.4% | 1.4% | 23.0
Cc1ccc2nc(-c3ccc(NS(=O)(=O)c4ccc(F)c(F)c4)cc3)sc2c1 | 32.3 | i | i | u | 10.3µM* | 5.6
O=C(NCC(=O)N(CC1CCCO1)C1(C(=O)NC2CCCC2)CCCCC1)c1ccccc1 (stereo not drawn) | 13.1 | i | 14.6µM* | -2.9% | 5.6% | 3.1
CCC(C)NC(=O)c1c(N)n(/N=C/c2cccnc2)c2nc3ccccc3nc12 (stereo not drawn) | 33.9 | u | u | 5.8µM* | 2.06µM* | 6.1
CCCN(C(=O)Cn1nc(Cc2cccnc2)c2ccccc2c1=O)c1ccc(C(C)C)cc1 | x | x | x | x | x | -15.0
CCOC(=O)C1CCN(c2ncnc3c2nnn3C)CC1 | x | i | i | x | x | -13.9
CCNC(=O)CC1C(=O)N(c2cccc(OC)c2)C(=O)N1Cc1ccc(OC)c(OC)c1 (stereo not drawn) | x | i | i | x | x | 7.3
COc1ccc(-c2cc3nc(C)n(N)c(=O)c3s2)cc1 | 8.9 | u | 4.61µM* | -9.6% | 8.7% | 0.6
COc1cc(C2C3=C(COC3=O)Oc3cc4c(cc32)OCO4)ccc1O (stereo not drawn) | -11.4 | 3.66µM* | 4.61µM* | 1.84µM* | u | -10.5
O=[N+]([O-])c1ccc(S(=O)(=O)c2ccccc2)nc1 | -151.1* | i | i | -12.6% | u | -5.3
COc1ccc(NC(=O)CCN2CCN(C/C=C/c3ccccc3)CC2)cc1 | -11.7 | i | i | -15.8% | -5.9% | -9.0
